92 compounds from PubChem BioAssay AID1531 (NMMLSC, 2009) can be followed below.

Screen size: about 290,000 compounds; about 3,300 (1.1%) were called active. Cut-off read from the data, not from the text of the source: active = binding response below about 67% or above about 130%; inconclusive = no clear call, values can overlap the other calls; inactive = in between. The entries come from a sample that favours actives as a whole.

The target of the assay is Mitogen-activated protein kinase kinase kinase 2 (Homo sapiens) (UniProt Q9Y2U5). Nature of the assay: wildtype MEKK2 PB1-MEK5 interaction, increase or decrease – biochemical, multiplex bead flow cytometry, Alexa488-MEK5, primary screen (AID 1531). The note with it: Alexa488-MEK5 binding to MEKK2 WT, at 10 µM, actives lie on both sides.
For `Cc1c(NC(=O)Nc2cccc([N+](=O)[O-])c2)c(=O)n(-c2ccccc2)n1C`, the binding response (% of control) was 103% (inactive).

For the compound `COCCN1C=C2C(=O)C(C)(OC(=O)C3CCCC3)C(=O)C=C2C=C1c1ccsc1` (configuration not stated), the binding response (% of control) is 164% (active).

In the case of `Cc1ccc(-c2nn(-c3ccccc3)cc2CN(Cc2ccccc2)C(=O)CCC(=O)O)o1`, the binding response (% of control) was 97% (inactive).

On to `CCCCCCCCCCOC(=O)Cn1c(COc2cccc(OC)c2)[n+](C)c2ccccc21`, for which the binding response (% of control) was 278% (active).

With `COc1ccc(CCn2c(NCCCN3CCOCC3)nc3c2c(=O)[nH]c(=O)n3C)cc1`, the binding response (% of control) was 103% (inactive).

For `CC(C)(C)NC(=O)c1ccc(Cn2cc(C(F)(F)F)ccc2=O)cc1`, the binding response (% of control) was 101% (inactive).

On to `NC(N)=Nc1nc(-c2ccccc2)c2cc(Cl)ccc2n1`, for which the binding response (% of control) was 150% (active).

On to `CCN(CC)CCN(C(=O)c1ccc(S(=O)(=O)N2CCOCC2)cc1)c1nc2cc3c(cc2s1)OCCO3`, for which the binding response (% of control) is 115% (inactive).

As for `Cc1ccc(C(CNC(=O)Nc2cccc(C)c2)N2CCN(C)CC2)cc1` (configuration not stated), the binding response (% of control) is 104% (inactive).

Consider `COc1ccc(-n2nnnc2SCC(=O)Nc2ccccc2)cc1`, for which the binding response (% of control) was 104% (inactive).

Consider `CCN1CCN(CCNC(=O)c2ccc3c(c2)NC(=O)/C(=C\c2ccc(OC)c(OC)c2)S3)CC1`, for which the binding response (% of control) was 131% (inactive).

With `Cc1ccc(CN(N=Nc2nonc2N)c2nonc2N)c(C)c1`, the binding response (% of control) was 92% (inactive).

Regarding `O=C(CN1C(=O)c2cccnc2Oc2ccc(Cl)cc21)NCCc1ccccc1`, the binding response (% of control) is 101% (inactive).

As for `Cc1cccc(CN2CCC(CNC(=O)Nc3ccc(F)c(Cl)c3)CC2)c1`, the binding response (% of control) is 139% (active).

For the compound `O=C(CN1CCN(C2CCCCC2)CC1)Nc1ccccc1N1CCCCC1`, the binding response (% of control) is 109% (inactive).

Consider `CN(C)CC(O)COc1ccc(C(C)(C)c2ccc(OCC(O)CN(C)C)cc2)cc1` (configuration not stated), for which the binding response (% of control) was 225% (active).

Regarding `CCOc1cc(C)c(S(=O)(=O)NCc2ccccn2)cc1C`, the binding response (% of control) is 102% (inactive).

With `O=C(NC1CCN(Cc2ccccc2)CC1)c1cc(Br)c(Br)[nH]1`, the binding response (% of control) was 140% (active).

For the compound `COC(=O)CCCC1=CC2=CC(=O)C(C)(OC(=O)c3cccs3)C(=O)C2=CN1c1cccc(C#N)c1` (configuration not stated), the binding response (% of control) was 96% (inactive).

`CCOc1ccc(N(CC(=O)NCCc2ccc(F)cc2)S(=O)(=O)c2ccccc2)cc1`: the binding response (% of control) was 96% (inactive).

As to `COc1ccc2c(c1)c(C(=O)N/N=C/c1cccs1)c(C)n2C`, the binding response (% of control) was 99% (inactive).

With `CN(C)CCCn1c(SCc2ccc(Cl)cc2)nnc1-c1ccncc1`, the binding response (% of control) was 109% (inactive).

On to `COc1ccc(S(=O)(=O)NCCc2c[nH]c3ccccc23)cc1OC`, for which the binding response (% of control) is 100% (inactive).

As for `CCCOc1ccc(Cl)cc1Nc1nc(NCCO)nc(N2CCCC2)n1`, the binding response (% of control) is 112% (inactive).

On to `CCCn1c(=N)n(CC(=O)c2ccc(Cl)c(Cl)c2)c2ccccc21`, for which the binding response (% of control) was 139% (active).

Consider `CCN1C(=NCC(C)C)N[C@@H](CCc2ccccc2)[C@H](C(=O)NCC(C)C)[C@H]1C`, for which the binding response (% of control) was 103% (inactive).

With `CC(=O)N(C)c1ccc(NC(=O)Nc2cccc3ccccc23)cc1`, the binding response (% of control) was 106% (inactive).

Regarding `O=c1[nH]cccc1-c1nc2ccccc2n1Cc1ccc(Cl)cc1`, the binding response (% of control) was 105% (inactive).

As for `CCOc1ccc(N=C2SC(C(=O)O)CC(=O)N2C)cc1` (configuration not stated), the binding response (% of control) is 92% (inactive).

For `Cc1cccc(OCC(O)CN2CCN(S(=O)(=O)c3ccc(C)cc3C)CC2)c1` (configuration not stated), the binding response (% of control) is 95% (inactive).

As for `Clc1cccc(N=C2NN=C(c3ccc4c(c3)OCCO4)CS2)c1`, the binding response (% of control) was 97% (inactive).

With `CC(=O)N(CCCN(C)C)c1nc2ccc(C)cc2s1`, the binding response (% of control) was 104% (inactive).

On to `COc1ccc(NC(=O)CCC(=O)Nc2cc(OC)c(NC(=O)c3ccco3)cc2OC)c(OC)c1`, for which the binding response (% of control) is 96% (inactive).

With `CCCn1c(C)cc(/C=C(\C#N)C(=O)OCC(=O)Nc2cc(OC)c(OC)c(OC)c2)c1C`, the binding response (% of control) is 106% (inactive).

Consider `COc1ccc(-c2[nH]ncc2CN(C)Cc2cccnc2)c(F)c1`, for which the binding response (% of control) was 102% (inactive).

`CN(C)CCCNC(=S)N1CCN(c2nc(-c3ccccc3)cs2)CC1`: the binding response (% of control) was 149% (active).

`COc1ccccc1/C=N/Nc1nc(C)c(C(C)=O)s1`: the binding response (% of control) is 95% (inactive).

As to `COc1cc(OC)c(C(=O)NCc2ccc3c(c2)OCO3)cc1OC`, the binding response (% of control) was 102% (inactive).

Consider `CCc1ccc(-c2nn(-c3ccccc3)cc2CSC(=N)N)cc1`, for which the binding response (% of control) is 140% (active).

As for `CCn1c(-c2cc(OC)ccc2OC)csc1=Nc1c(C)n(C)n(-c2ccccc2)c1=O`, the binding response (% of control) was 107% (inactive).

Regarding `COc1ccc(-c2[nH]ncc2CN(C)Cc2cc(C)[nH]n2)c(F)c1`, the binding response (% of control) is 83% (inactive).

`CS(=O)(=O)Nc1cccc(C2=NN(S(=O)(=O)c3ccccc3)C(c3cccs3)C2)c1` (configuration not stated): the binding response (% of control) is 94% (inactive).

Take `COc1cc(Br)c(-c2sc(Nc3ccccc3)n[n+]2-c2ccccc2)cc1OC`: the binding response (% of control) is 152% (active).

On to `Cn1c(C(=O)NCCCN2CCN(c3cccc(Cl)c3)CC2)cc2c(=O)n(C)c3ccccc3c21`, for which the binding response (% of control) is 173% (active).

Turning to `CCn1c(NCCc2ccc(OC)c(OC)c2)nc2c1c(=O)n(C)c(=O)n2C`, the binding response (% of control) was 102% (inactive).

With `Cc1ccc2nc(N(CCN(C)C)C(=O)C3=COCCO3)sc2c1`, the binding response (% of control) is 113% (inactive).

Turning to `O=C(CCn1c(=O)[nH]c2ccccc2c1=O)NCCCN1CCN(c2cccc(Cl)c2)CC1`, the binding response (% of control) is 108% (inactive).

Consider `CCN(CC)CCOc1ccc2c(c1)C(=NNC(=O)c1ccccn1)c1cc(OCCN(CC)CC)ccc1-2`, for which the binding response (% of control) was 191% (active).

For `O=[N+]([O-])c1ccc(N/N=C/c2ccccc2)cc1`, the binding response (% of control) is 99% (inactive).

Take `Cc1snc(SCc2c(F)cccc2Cl)c1C#N`: the binding response (% of control) is 108% (inactive).

Regarding `CCN(CC)CCOCCOc1ccc(Cl)c2ccccc12`, the binding response (% of control) is 7% [inhibitor] (active).

`CSc1nnc(NC(=O)c2nc(S(=O)(=O)Cc3ccc(C)cc3)ncc2Cl)s1`: the binding response (% of control) is 101% (inactive).

Consider `Cc1cc2oc3ccc(NCCC4CCCN4C)cc3c(=O)c2cc1C` (configuration not stated), for which the binding response (% of control) was 135% (inactive).

`CCOC(=O)Nc1ccc2c(c1)N(C(=O)CCCl)c1ccccc1[S@]2=O`: the binding response (% of control) was 107% (inactive).

Regarding `CCN1C(=NCc2ccc(OC)cc2)N[C@@H](CCc2ccccc2)[C@H](C(=O)NCc2ccc(OC)cc2)[C@H]1C`, the binding response (% of control) is 139% (active).

For `COc1ccc(N2CCN(C3CCCCC3NS(=O)(=O)c3ccccc3)CC2)cc1` (configuration not stated), the binding response (% of control) was 105% (inactive).

With `Cc1cccc(Nc2nc(NCCO)nc(N3CCCC3)n2)c1`, the binding response (% of control) was 109% (inactive).

Take `CCOc1ccccc1N1CCN(C(=S)Nc2ccc(S(N)(=O)=O)cc2)CC1`: the binding response (% of control) is 102% (inactive).

As for `OC(COc1ccc(F)cc1Cl)CN1CCc2ccccc2C1` (configuration not stated), the binding response (% of control) was 105% (inactive).

Consider `O=[N+]([O-])c1ccccc1NCc1ccccc1Cl`, for which the binding response (% of control) was 66% (inactive).

For the compound `CCOc1ccccc1NC(=O)NC1CCCCCCC1`, the binding response (% of control) is 98% (inactive).

As for `CCOc1cc(/C=C/c2nc3ccccc3c(=O)[nH]2)cc(Br)c1OC`, the binding response (% of control) was 98% (inactive).

Regarding `COc1cc2c(cc1OC)C(c1ccncc1)CC(=O)N2` (configuration not stated), the binding response (% of control) was 117% (inactive).

For `O=C1/C(=C\c2ccsc2)NC(=S)N1c1ccccc1`, the binding response (% of control) was 87% (inactive).

Take `CCCOc1ccc(C(=O)C(CCC(CNCC)C(=O)c2ccc(OCCC)cc2)CNCC)cc1` (configuration not stated): the binding response (% of control) is 188% (active).

As to `O=C(NCCCN1CCCC1=O)C(=O)NCC1OCCN1S(=O)(=O)c1ccc(Br)cc1` (configuration not stated), the binding response (% of control) was 103% (inactive).

As for `CCOC(=O)c1cccc(NC(=O)c2ccc(F)cc2F)c1`, the binding response (% of control) is 105% (inactive).

For `O=C(NCCO)C(=O)NCC(c1ccc2c(c1)OCO2)N1CCN(c2ccc(F)cc2)CC1` (configuration not stated), the binding response (% of control) was 99% (inactive).

Take `CCn1c(SCc2ccccc2)nc2cc(OC)c(OC)cc2c1=O`: the binding response (% of control) was 105% (inactive).

For `CC(=O)Nc1cccc(OCC(=O)/C=C2\N(C)c3ccccc3C2(C)C)c1`, the binding response (% of control) is 63% [inhibitor] (active).

With `O=C(CSc1nc2nccnc2c(=O)n1Cc1cccs1)Nc1ccccc1F`, the binding response (% of control) is 90% (inactive).

For `CC(C)c1nc2cc(C(=O)NC(C)c3cnn(C)c3)ccc2o1` (configuration not stated), the binding response (% of control) is 104% (inactive).

Consider `Nc1ccc(S(=O)(=O)Nc2nccc(/C=C/c3ccc(Br)s3)n2)cc1`, for which the binding response (% of control) is 93% (inactive).

In the case of `CN(C)CCCN(C(=O)c1ccc(S(=O)(=O)N2CCCCCC2)cc1)c1nc2ccc(Br)cc2s1`, the binding response (% of control) was 237% (active).

Consider `CCCCNC(=O)N(O)C1N(/N=C/c2ccccc2O)C(=S)SC1(C)C` (configuration not stated), for which the binding response (% of control) is 101% (inactive).

With `O=C(N/N=C\c1cc2c(cc1Cl)OCO2)c1ccc(Br)s1`, the binding response (% of control) is 103% (inactive).

Take `COc1ccc(N2CCN(C(=O)C3CCN(C(=O)c4ccccc4Cl)CC3)CC2)cc1`: the binding response (% of control) is 97% (inactive).

As for `COc1ccc(S(=O)(=O)N2CCC(C(=O)NCCC(=O)NCc3cccc(OC)c3)CC2)cc1`, the binding response (% of control) was 104% (inactive).

Regarding `CS(=O)(=O)N(CC(=O)N1CCCCCC1)c1cccc(Cl)c1Cl`, the binding response (% of control) was 108% (inactive).

Take `CC1(C)C=Cc2c(ccc3c2OC[C@@H](c2ccc(O)cc2O)C3)O1`: the binding response (% of control) is 107% (inactive).

Turning to `COc1ccc(CC(=O)N/N=C(\C)c2ccccn2)cc1`, the binding response (% of control) is 99% (inactive).

Take `COc1cc2ccccc2cc1C(=O)N(CCN(C)C)c1nc2c(F)cccc2s1`: the binding response (% of control) was 113% (inactive).

As for `COc1cc2c(cc1OC)C(c1ccc(C)o1)CC(=O)N2` (configuration not stated), the binding response (% of control) was 98% (inactive).

Turning to `Cc1ccc2c(c1)N(CC(=O)NCCc1ccc(Cl)cc1)C(=O)c1cccnc1O2`, the binding response (% of control) was 98% (inactive).

As to `CCN1CCN(CCCCOc2ccccc2F)CC1`, the binding response (% of control) was 98% (inactive).

For the compound `COc1ccc(OC)c(S(=O)(=O)N2CCCC(C(=O)NCCc3ccccc3)C2)c1` (configuration not stated), the binding response (% of control) was 100% (inactive).

As to `O=C(Nc1cccc(Cl)c1)c1cc(S(=O)(=O)N2CCCCC2)c[nH]1`, the binding response (% of control) is 100% (inactive).

As to `Cc1[nH]c2ccccc2c1/C=N\NC(=O)Cn1nnc(-c2ccccc2)n1`, the binding response (% of control) was 107% (inactive).

Turning to `CCc1nnc(SCc2cccc(F)c2)nc1CC`, the binding response (% of control) was 103% (inactive).

For `Cc1ccc(NC(=S)NCCc2ccc(Cl)cc2)c(C)c1`, the binding response (% of control) is 111% (inactive).

Turning to `COc1ccc(C2NC(=O)C(=O)/C2=C(\O)c2ccc(Cl)cc2)cc1OC` (configuration not stated), the binding response (% of control) is 109% (inactive).

Regarding `CC(C)(c1ccccc1)c1ccc(OCCN2CCCC2)cc1`, the binding response (% of control) was 119% (inactive).
